Measured values published in PubChem BioAssay (NCI).
About 83,000 compounds went through this panel and 20% of them were active in at least one assay; those are over-represented in the sample as a whole.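 Assay: single dose, 48 h. Readout: percent growth (0 = no net growth; negative = cell death). Active: <10.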 A number with no mark means an inactive call. Calls of active or inactive are those of the source.

Key:
Assay in all cases: NCI-60 one-dose screen, 48 h (100 = growth as untreated, 0 = no growth, -100 = all killed)
Conditions in all cases: 10 µM unless noted
SK-MEL-2 melanoma = test system: SK-MEL-2 melanoma
SN12C renal = test system: SN12C renal
UO-31 renal = test system: UO-31 renal
TK-10 renal = test system: TK-10 renal
ACHN renal = test system: ACHN renal
CAKI-1 renal = test system: CAKI-1 renal
A498 renal = test system: A498 renal
CCRF-CEM leukemia = test system: CCRF-CEM leukemia
MOLT-4 leukemia = test system: MOLT-4 leukemia

SMILES | growth (SK-MEL-2 melanoma) | growth (SN12C renal) | growth (UO-31 renal) | growth (TK-10 renal) | growth (ACHN renal) | growth (CAKI-1 renal) | growth (A498 renal) | growth (CCRF-CEM leukemia) | growth (MOLT-4 leukemia)
COc1ccc2cc1Oc1ccc(cc1)C[C@H]1c3c(cc4c(c3Oc3cc5c(cc3OC)CCN(C)[C@@H]5C2)OCO4)CCN1C | 69.9% | 60.3% | 60.6% | 44.8% | 63% | 70.8% | 32.2% | 21% | 31.5%
O=C1/C(=C/c2cccc(F)c2)CN(C(=O)C(Cl)Cl)C/C1=C\c1cccc(F)c1 | -38.1% (active) | -90.3% (active) | -85.5% (active) | -78.8% (active) | -97.7% (active) | – | -80.1% (active) | 0.153% (active) | -23.3% (active)
Nc1ncnc2c1N=C(c1ccc(Br)cc1)CC(c1cccc(Nc3ccnc4cc(C(F)(F)F)ccc34)c1)N2 (centres undefined) | 68.5% | 70.6% | 47.2% | 102% | 80% | 56.2% | 63% | 34.3% | 16.8%
Cc1ccc(Nn2c(SCC(=O)Nc3nc(-c4ccccc4)cs3)nc(C)c2C)cc1 | 81.4% | 64.3% | 51.6% | 72.7% | 60.9% | 53.6% | 92.5% | 57.7% | 54.7%
COC1=CC(c2ccc[nH]2)=N/C1=C\c1[nH]c(C)c(CC(=O)NCc2ccccc2)c1C | 16.7% | 29.1% | -17.4% (active) | 24.9% | 8.33% (active) | 1.97% (active) | -5.8% (active) | 22.4% | 3.45% (active)
NS(=O)(=O)c1ccc(N=Nc2c(O)n(Cc3ccccc3)c3ccc(Cl)cc23)cc1 | 98.6% | 87.3% | 81.2% | 95% | 64.9% | 64.4% | 78.3% | 96.2% | 72.2%
COc1cc(-c2csc(NC(=O)c3ccc(N4CCOCC4)c(C(F)(F)F)c3)n2)cc(OC)c1OC | 23% | 48.9% | 15.4% | 64.5% | 21.6% | – | 56.7% | 14.2% | 10.1%
CC(=O)Oc1ccc(/C(=C(\C)c2ccc(Cl)cc2)c2ccc(OCCN3CCCCC3)cc2)cc1 | 58.4% | 64.6% | 47.7% | 68.4% | 58.3% | 74.9% | 57.5% | 17.5% | -8.3% (active)
COc1ccc(C2=C(Br)C(=O)c3nc(C)ccc3C2=O)cc1 | 102% | 92.8% | 69.9% | 71.7% | 17% | 81.2% | 88.7% | 30.1% | 41.4%
C=CCOC(=O)Nc1cccn([C@H](Cc2ccccc2)C(=O)NCCC(C)C)c1=O | 115% | 98.7% | 88.7% | 111% | 103% | 89.8% | 114% | 77.1% | 93.6%
CN(C)CC(C)(C)C(=O)/C=C/c1ccccc1 | -74.2% [25 µM] (active) | -34.1% [25 µM] (active) | -90.3% [25 µM] (active) | -9.48% [25 µM] (active) | -71.4% [25 µM] (active) | -6.22% [25 µM] (active) | -14.7% [25 µM] (active) | 2.8% [25 µM] (active) | -5.22% [25 µM] (active)
Nc1nc(-c2ccc(Cl)cc2)nc2c1sc(=S)n2-c1ccccc1 | 83.7% | 53.2% | -38.4% (active) | 14.1% | -4.93% (active) | 42.3% | 26.3% | 85.4% | 82.8%
C=C1C(=O)O[C@H]2[C@H]1CC/C(COC(=O)c1cc3ccccc3s1)=C\CC[C@@]1(C)O[C@@H]21 | -67.2% (active) | -43.9% (active) | -94.3% (active) | -91.9% (active) | -91.3% (active) | -72.6% (active) | 61.9% | -25.3% (active) | -4.09% (active)
CC(=O)c1c(C)nc(SCC(=O)Nc2cccc(O)c2)n1-c1ccc(Cl)cc1 | 104% | 83.8% | 86.3% | 107% | 107% | 90.6% | 91.9% | 96% | 95.4%
O=C1NC2(Nc3ccccc31)C(=O)Nc1c(Cl)cc(Cl)cc12 (centres undefined) | 119% | 106% | 78.5% | 206% | 107% | 85.1% | 106% | 103% | 93%
CC(C)=CCCC(C)c1ccc(C)c2c1OCN(CCCCCO)C2 (centres undefined) | 92.7% | 78.6% | 57% | 73.7% | 94.1% | 78.1% | 75.3% | 96% | 66.5%
COc1ccccc1NC(=O)N=Nc1c(O)[nH]c2ccccc12 | 100% | 93.5% | 58.7% | 118% | 93% | 73.3% | 90.7% | 89.9% | 93.4%
CN1C(=O)/C(=C\c2nc([P+](c3ccccc3)(c3ccccc3)c3ccccc3)c(N3CCOCC3)o2)SC1=S | 71.5% | 68.4% | 80.4% | 106% | 102% | 91.5% | 85.6% | 19.9% | 81.5%
COc1ccc(CNc2c3ccccc3nc3ccccc23)cc1 | 60.1% | 32.2% | 22.1% | 49.5% | 18.8% | 29.3% | 10% | 39% | 9.38% (active)
